Out of some 350,000 compounds screened, about 31,000 (8.9%) were called active. Entries that show only a call come without a potency. About 15% were inconclusive and are not listed. Calls come from the whole dose curve; as a rule, active = well fitted inhibition curve with a large enough effect; inconclusive = small, poorly fitted or top-dose-only effect; inactive = no such curve, though single readings can be large or run the other way. The sample as a whole holds a higher share of actives than the screen did.
Potency is the fitted concentration of half-maximal effect.

Chain of Histone-lysine N-methyltransferase EHMT2 (Homo sapiens) (Q96KQ7 913-1193 limits assumed): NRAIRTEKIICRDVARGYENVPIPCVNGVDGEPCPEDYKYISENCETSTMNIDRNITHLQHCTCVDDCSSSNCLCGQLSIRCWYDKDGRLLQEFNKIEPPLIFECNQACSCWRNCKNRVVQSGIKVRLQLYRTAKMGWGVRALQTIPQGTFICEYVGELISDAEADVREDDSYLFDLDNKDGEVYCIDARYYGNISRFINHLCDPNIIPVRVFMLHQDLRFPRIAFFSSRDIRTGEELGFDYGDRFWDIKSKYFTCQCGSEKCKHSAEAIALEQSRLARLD

The target of the assay is Histone-lysine N-methyltransferase EHMT2 (Homo sapiens) (UniProt Q96KQ7). As to the kind of experiment: qHTS Assay for Inhibitors of Histone Lysine Methyltransferase G9a. Note: nearly all actives have a fitted effect of over 75% in size. Conditions: G9a H3K9 monomethylation, AlphaScreen, 2 h; series mostly up to 59 µM. A digest of the protocol:
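Chemiluminescent proximity detection of H3K9 monomethylation, read after 10 min bead incubation in the dark. Reaction: 20 nM G9a, 500 nM biotin-H3K9 peptide, 20 uM SAM cofactor, 2 h, room temperature, following 15 min enzyme-compound preincubation.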
On the technique in general: Quantitative high-throughput screening tests each substance at several concentrations.
As to `CC(CC(=O)N1CCN(c2ccccc2)CC1)S(=O)(=O)c1ccc2c(c1)NC(=O)CS2` (configuration not stated), the Potency entry was “inactive”.

As to `Cc1ccc(OCC(=O)Nc2ccc(S(=O)(=O)Nc3ccccn3)cc2)cc1`, the Potency result is “inactive”.

`O=C(c1ccc(S(=O)(=O)N2CCCC2)cc1)N1CCN(c2ccccc2F)CC1`: the activity, negative = inhibition was -24.1% [at 102 µM] (inactive).

Regarding `O=C(C1CCC(Cn2c(=O)c3sccc3n(Cc3ccccc3F)c2=O)CC1)N1CCCCC1` (configuration not stated), the Potency result was “inactive”.

Take `COc1ccc(S(=O)(=O)N2CCOCC2)cc1NC(=O)CSc1ncnc2ccccc12`: the Potency result was “inactive”.

Regarding `COc1ccc(Cl)cc1NC(=O)c1oc(C)nc1C`, the activity, negative = inhibition is 10.9% [at 12.7 µM] (inactive).

As for `C=CCc1cccc(/C=N/NC(=O)COc2ccc(-n3cnnn3)cc2)c1O`, the activity, negative = inhibition is -11.3% [at 102 µM] (inactive).

`Cc1ccc(O)c(NC(=O)c2cc(-c3ccc(F)cc3)no2)c1`: the Potency was 8.91 µM (active).

As to `COc1ccc(Cn2ccn(Cc3cccc(OC)c3)c(=O)c2=O)cc1`, the Potency result was “inactive”.

On to `CCOC(=O)C1(Cc2ccccc2C)CCCN(C(=O)c2ccc(COC)o2)C1` (configuration not stated), for which the Potency result was “inactive”.

In the case of `COC(=O)Cc1[nH]n(-c2nc3ccccc3s2)c(=O)c1C(C)=Nc1ccc(OC)cc1`, the Potency was 2.82 µM (active).

`CC(=O)Cc1nsc(NC(=O)c2ccc(Cl)cc2Cl)n1`: the Potency result is “inactive”.

For `Cc1ccc(F)cc1S(=O)(=O)N1CCC(c2nc3ccccc3s2)CC1`, the Potency result was “inactive”.

Regarding `COc1cccc(CNC(=O)c2ccc3c(c2)N(Cc2ccc(C(F)(F)F)cc2)C(=O)c2ccccc2S3)c1OC`, the Potency entry is “inactive”.

Consider `c1ccc2cc(OCCN3CCCC3)ccc2c1`, for which the Potency is 12.6 µM (active).

With `CC1CN(CCCOc2ccccc2-c2ccccc2)CC(C)O1` (configuration not stated), the Potency was 8.91 µM (active).

For `Cc1c(Cl)cccc1NC(=O)c1noc2c1CCCC2`, the Potency result was “inactive”.

For `CC1CN(c2nc(-c3ccccc3)nnc2-c2ccccc2)CC(C)O1` (configuration not stated), the Potency result was “inactive”.

For the molecule `CC(NS(=O)(=O)c1ccc(Cl)cc1)C(=O)Nc1ccc2c(c1)OCCO2` (configuration not stated), the Potency result was “inactive”.

Turning to `CCN1CCN(Cc2c(O)ccc3oc(C)c(C(=O)Nc4ccc(C)cc4C)c23)CC1`, the Potency result was “inactive”.

Take `COCc1c(C(=O)OCC(=O)Nc2ccc(OC(F)F)cc2)oc2ccccc12`: the activity, negative = inhibition was -14.1% [at 12.7 µM] (inactive).

As for `CC1(C)O[C@@H]2[C@H](O1)[C@@H](COS(=O)(=O)O)O[C@H]2n1cnc2c(=O)[nH]cnc21`, the activity, negative = inhibition was 9.85% [at 2.33 µM] (inactive).

Regarding `O=C(CSc1nnc(-c2cccs2)n1-c1ccccc1)N1CCN(C(=O)c2ccco2)CC1`, the Potency is 7.08 µM (active).

As to `CCc1ccc(NC(=O)CSc2nnc(-c3cnccn3)n2Cc2ccco2)cc1`, the activity, negative = inhibition is -31.5% [at 12.7 µM] (inactive).

In the case of `Cc1ccc(CNS(=O)(=O)c2ccc(C(=O)N(C)C)s2)cc1`, the Potency entry is “inactive”.

As for `CC1CCCCN1S(=O)(=O)CCNC(=O)c1ccccc1` (configuration not stated), the Potency result was “inactive”.

With `Cc1cc(C)cc(NC(=O)Cn2nc(N3CCN(c4ccccc4)CC3)ccc2=O)c1`, the Potency entry is “inactive”.

`COc1ccc(Cn2c(=O)n(-c3ccccc3C)c(=O)c3c4c(sc32)CN(C(C)=O)CC4)cc1`: the Potency result was “inactive”.

Regarding `CCNC(=O)N1CCN(S(=O)(=O)c2ccc3c(c2)OCCCO3)CC1`, the activity, negative = inhibition is -26.7% [at 2.33 µM] (inactive).

In the case of `O=C(CN(C(=O)CNC(=O)c1cccs1)c1cccc(F)c1)NC1CCCCC1`, the Potency entry is “inactive”.

In the case of `COc1ccc(C2=NN(C(=O)c3ccccc3C(=O)O)C(c3ccccc3O)C2)cc1` (configuration not stated), the Potency entry was “inactive”.

On to `O=C(NCCC1CCCCN1S(=O)(=O)c1ccc(Cl)cc1)C(=O)NCc1ccco1` (configuration not stated), for which the activity, negative = inhibition is -5.87% [at 0.501 µM] (inactive).

Consider `O=C(COc1ccc(Cl)cc1)NCCS(=O)(=O)N1CCN(c2ccc(F)cc2)CC1`, for which the Potency result was “inactive”.

As for `Cc1ccc(C(=O)O)cc1-c1ccc(/C=C2\SC(=O)N(CC(=O)Nc3ccc4c(c3)OCO4)C2=O)o1`, the Potency is 15.8 µM (active).

On to `CCCCN=C1N/C(=C\c2ccco2)C(=O)N1c1ccccc1`, for which the Potency is 44.7 µM (active).

Consider `Cc1cc(C)cc(NC(c2nnc(-c3cccc(F)c3)o2)c2ccc(F)cc2Cl)c1` (configuration not stated), for which the Potency result is “inactive”.

As to `Cc1ccc(C)c(NC(=O)COC(=O)Cn2c(C)csc2=O)c1`, the Potency entry was “inactive”.

As for `C=CCn1c2ccccc2c2nnc(SC(CC)C(=O)Nc3nc(C)c(C(=O)OCC)s3)nc21` (configuration not stated), the Potency entry was “inactive”.

With `O=C(CN1CCCCC1)NC(=O)Nc1ccccc1F`, the Potency entry is “inactive”.

For `C/C=C(/C)C(=O)OC1Cc2c(ccc3ccc(=O)oc23)OC1(C)C` (configuration not stated), the activity, negative = inhibition was 25.6% [at 12.7 µM] (inactive).

Take `CC/C(=N\NC(=O)c1c(C)nc2ccccn12)c1ccc(Cl)cc1`: the Potency result was “inactive”.

On to `Cc1ccc(-c2cnc(NCc3ccc(C(C)C)cc3)n2C)cc1`, for which the Potency was 2.82 µM (active).

As to `COc1ccc(C(=O)c2c3ccc([N+](=O)[O-])cc3[n+]([O-])n2CCCN)cc1`, the activity, negative = inhibition is -22.2% [at 2.33 µM] (inactive).

On to `CCN1CCN(CCCNC(=O)c2ccc3c(c2)sc2nc(-c4ccc(OC)cc4)cn23)CC1`, for which the Potency entry was “inactive”.

`Cc1nc2ccc(NC(=S)N3CCC(C)CC3)cc2nc1C`: the Potency was 44.7 µM (active).

With `Cc1cc2oc(=O)cc(CN3CCN(Cc4ccccc4)CC3)c2cc1C`, the Potency result was “inactive”.

On to `Oc1c(C(c2ccccn2)N2CCOCC2)ccc2cccnc12` (configuration not stated), for which the Potency was 8.91 µM (active).

Consider `COc1cc2nc(Cl)nc(NCCO)c2cc1OC`, for which the Potency result was “inactive”.

Regarding `CCOc1ccc(OCC)c(NC(=O)c2c(C)nn(-c3ccccc3)c2-n2cccc2)c1`, the Potency result was “inactive”.

As for `CCc1ccc(NC(=O)CCNS(=O)(=O)c2cccs2)cc1`, the Potency entry is “inactive”.

As to `Cc1ccc(CCNC(=O)c2ccc(CNS(=O)(=O)c3ccc(C)cc3)cc2)cc1`, the Potency entry is “inactive”.

As for `Cc1cccc(CSc2nnc(C)c(=O)n2N)c1`, the Potency entry is “inactive”.

Turning to `O=C(NCCc1ccc(F)cc1)c1ccc(S(=O)(=O)N2CCCCC2)cc1`, the Potency result is “inactive”.

With `CCOC(=O)C1CCN(C(=O)CSc2c3c(nc4ccc(Cl)cc24)CCCC3)CC1`, the Potency entry is “inactive”.

For the molecule `CCc1ccccc1NC(=O)c1ccc2nc(CCc3ccccc3)oc2c1`, the Potency entry is “inactive”.

Regarding `CCN(CC(=O)Nc1c(F)cccc1F)C(=O)c1ccc(-c2ccccc2)cc1`, the Potency entry was “inactive”.

Consider `CC(C)CC(=O)N1CCC(O)(CS(=O)(=O)Cc2ccccc2)CC1`, for which the Potency result is “inactive”.
